Experimental data reported in the supplement of paper PMC9023506.
Counter-ions that a name gives are not always drawn.

Test system: Danio rerio larvae (5 dpf)
Assay: optomotor response to green moving lines, difference vs DMSO (percentage points (treated minus DMSO)); higher = more of the behaviour than the DMSO vehicle control
Settings: 10 µM; exposure time: 3 h pre-incubation + 3 h imaging
Protocol: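 5-dpf wild-type zebrafish larvae were imaged in 96-well plates. They were treated with 190 Tocris FDA-approved drugs at 10 µM (1 µl/ml DMSO) for 3 h before and 3 h during imaging at 28.5 °C, 48 larvae per drug. Automated image analysis gave % time moving and optomotor responses. Values are drug group mean minus DMSO vehicle mean (n=844), in percentage points, for 10 behaviours.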

Compound	optomotor response to green moving lines
CN(CCOc1ccc(NS(C)(=O)=O)cc1)CCc1ccc(NS(C)(=O)=O)cc1 [Dofetilide]	0.112
O=C(O)C[C@H](O)C[C@H](O)/C=C/c1c(C2CC2)nc2ccccc2c1-c1ccc(F)cc1 [Pitavastatin calcium]	11
CCCCC1=NC2(CCCC2)C(=O)N1Cc1ccc(-c2ccccc2-c2nnn[nH]2)cc1 [Irbesartan]	-19
C#CCN[C@@H]1CCc2ccccc21 [Rasagiline mesylate]	-10.1
O=C(O[C@@H]1C[C@@H]2C[C@H]3C[C@H](C1)N2CC3=O)c1c[nH]c2ccccc12 [Dolasetron mesylate]	-11.6
CC(=O)Oc1cc2c(s1)CCN(C(C(=O)C1CC1)c1ccccc1F)C2 (stereo not given) [Prasugrel]	-2.39
Clc1ccc2nsnc2c1NC1=NCCN1 [Tizanidine hydrochloride]	-0.817
O=c1n(CCCN2CCN(c3cccc(Cl)c3)CC2)nc2ccccn12 [Trazodone hydrochloride]	1.17
CC(C)OC(=O)C(C)(C)Oc1ccc(C(=O)c2ccc(Cl)cc2)cc1 [Fenofibrate]	8.84
CN/C(=N\CCSCc1nc[nH]c1C)NC#N [Cimetidine]	5.06
CCOC(=O)[C@H](CCc1ccccc1)N[C@@H](C)C(=O)N1[C@H](C(=O)O)C[C@@H]2CCC[C@@H]21 [Ramipril]	-0.542
CCOC(=O)C1=C(COCCN)NC(C)=C(C(=O)OC)C1c1ccccc1Cl (stereo not given) [Amlodipine besylate]	-4.86
CC1(C)O[C@@H]2[C@@H](CO[C@@]3(COS(N)(=O)=O)OC(C)(C)O[C@@H]23)O1 [Topiramate]	-1.84
N#Cc1ccc2[nH]cc(CCCCN3CCN(c4ccc5oc(C(N)=O)cc5c4)CC3)c2c1 [Vilazodone hydrochloride]	-30.3
CCCCCCCN(CC)CCCC(O)c1ccc(NS(C)(=O)=O)cc1 (stereo not given) [Ibutilide hemifumarate]	4.88
CC(C)(C(=O)c1cccnc1)c1cccnc1 [Metyrapone]	-5.18
Nc1cccc2c1CN(C1CCC(=O)NC1=O)C2=O (stereo not given) [Lenalidomide]	7.44
C/C(O)=C(\C#N)C(=O)Nc1ccc(C(F)(F)F)cc1 [Teriflunomide]	-10.8
CC(C)CN(C[C@@H](O)[C@H](Cc1ccccc1)NC(=O)O[C@H]1CO[C@H]2OCC[C@H]21)S(=O)(=O)c1ccc(N)cc1 [Darunavir]	1.64
O=C(O)CCCc1ccccc1 [Sodium 4-Phenylbutyrate]	-2.96

Compound	optomotor response to green moving lines
CCc1c2c(nc3ccc(OC(=O)N4CCC(N5CCCCC5)CC4)cc13)-c1cc3c(c(=O)n1C2)COC(=O)[C@]3(O)CC	-1.18
Cc1ccc(O)c([C@H](CCN(C(C)C)C(C)C)c2ccccc2)c1 [Tolterodine L-tartrate]	0.477
CCCC1O[C@@H]2C[C@H]3[C@@H]4CCC5=CC(=O)C=C[C@]5(C)[C@H]4[C@@H](O)C[C@]3(C)[C@]2(C(=O)CO)O1 (stereo not given in full) [Budesonide]	0.891
Clc1ccccc1C(c1ccccc1)(c1ccccc1)n1ccnc1 [Clotrimazole]	-19.6
CC[C@H](C)C(=O)O[C@H]1C[C@@H](C)C=C2C=C[C@H](C)[C@H](CC[C@@H]3C[C@@H](O)CC(=O)O3)[C@H]21 [Lovastatin]	-3.13
CC(C)n1c(/C=C/C(O)CC(O)CC(=O)O)c(-c2ccc(F)cc2)c2ccccc21 (stereo not given) [Fluvastatin sodium]	-3.1
COc1cc2nc(N3CCN(C(=O)C4COc5ccccc5O4)CC3)nc(N)c2cc1OC (stereo not given) [Doxazosin mesylate]	-8.3
COC(c1ccccc1)(c1ccccc1)[C@H](Oc1nc(C)cc(C)n1)C(=O)O [Ambrisentan]	-4.71
CCCCCCCCc1ccc(CCC(N)(CO)CO)cc1	-1.15
CCC(C)(C)C(=O)O[C@H]1C[C@@H](C)C=C2C=C[C@H](C)[C@H](CC[C@@H]3C[C@@H](O)CC(=O)O3)[C@H]21 [Simvastatin]	4.17
CCc1nc(N)nc(N)c1-c1ccc(Cl)cc1 [Pyrimethamine]	6.72
CC/C(=C(\c1ccccc1)c1ccc(OCCN(C)C)cc1)c1ccccc1 [Tamoxifen citrate]	-10
Cc1c(-c2ccc(O)cc2)n(Cc2ccc(OCCN3CCCCCC3)cc2)c2ccc(O)cc12 [Bazedoxifene acetate]	-2.2
COC(=O)C1=C(C)NC(C)=C(C(=O)OC(C)C)C1c1cccc2nonc12 (stereo not given) [Isradipine]	-1.42
CC(=O)NC[C@H]1CN(c2ccc(N3CCOCC3)c(F)c2)C(=O)O1 [Linezolid]	5.36
COc1ccc(Cl)cc1C(=O)NCCc1ccc(S(=O)(=O)NC(=O)NC2CCCCC2)cc1 [Glibenclamide]	9.49
CN1CC(=O)N2[C@H](c3ccc4c(c3)OCO4)c3[nH]c4ccccc4c3C[C@@H]2C1=O [Tadalafil]	-0.909
N#Cc1ccc(C(c2ccc(C#N)cc2)n2cncn2)cc1 [Letrozole]	6.3
C[C@@H](O[C@H]1OCCN(Cc2n[nH]c(=O)[nH]2)[C@H]1c1ccc(F)cc1)c1cc(C(F)(F)F)cc(C(F)(F)F)c1 [Aprepitant]	4.81
CN1CC[C@@H](NC(=O)Nc2ccc(C#N)cc2)C[C@@H]1c1nc2ccccc2[nH]1	-5.63
